Source: PubChem
tim23-1 inh: growth inhibitors of tim23-1 mutant yeast | S. cerevisiae tim23-1 growth, BacTiter-Glo luminescence, 24 h | inhibition, % at 20 µM | actives 1.3% (n = 330,000) | AID 463212;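 active = growth inhibition of the mutant yeast at or above 50%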;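 note: temperature-sensitive mutant grown at 25 °C; plate controls were DMSO-treated mutant yeast for no effect and medium wells lacking yeast for full effect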
TIM10 inh: growth inhibitors of TIM10 yeast strain | actives 1.4% (n = 330,000) | S. cerevisiae TIM10 strain growth, BacTiter-Glo luminescence, 24 h | inhibition, % at 10 µM | AID 463195;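 active = inhibition of 40% or more at the single tested concentration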;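 note: wild-type TIM10 isogenic control strain grown at permissive 25 °C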
tim10-1 inh: inhibits growth of tim10-1 mutant yeast; S. cerevisiae tim10-1 ts strain growth, BacTiter-Glo, 24 h; AID 463190; inhibition, % at 20 µM; actives 2.2% (n = 330,000);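 active = inhibition of at least 40%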;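 note: mutant grown at 25 °C; 0% = DMSO wells with yeast and 100% = wells holding no yeast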
Mot1-301 SUMO: blocks SUMOylation pathway, rescuing yeast Mot1-301 growth; S. cerevisiae Mot1-301 growth rescue, ATP luminescence, 38.5C; percent above DMSO median, 100 means doubled; growth rescue, % at 18.8 µM; actives 1% (n = 320,000); AID 2716;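 active = every valid replicate shows activation above 250% relative to neutral control wells; inactive = the rest, any valid replicate at or below 250%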;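 note: OY570 slx delta 5 strain wells were the positive control but not used for scaling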
PfHsp90 yeast 2: inhibits growth of yeast expressing Plasmodium falciparum Hsp90. S. cerevisiae expressing PfHsp90, BacTiter-Glo ATP, 48 h; yeast lacking PDR1 and PDR3 efflux regulators. inhibition, % at 9.4 µM. actives 0.32% (n = 310,000). AID 504621;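 active = every replicate shows inhibition above about 80%, whatever the replicate mean, limit read from the data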;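 note: 0% = DMSO neutral controls and 100% = 20 µM radicicol positive controls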
tim10-1 conf: tim10-1 yeast growth inhibition, confirmed. S. cerevisiae tim10-1 ts strain growth, BacTiter-Glo, 24 h. inhibition, % at 20 µM. actives 56% (n = 7,400). shares compounds with tim10-1 inh;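 active = inhibition of yeast growth at or above a set limit in either of two repeat tests at 20 µM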;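 note: tim10-1 mutant grown at permissive 25 °C to find synthetic lethal compounds; 0% = DMSO yeast wells and 100% = medium wells without yeast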
Starred values were filed as active, the others as inactive; x = no result given. An excerpt weighted towards active compounds, which were near 4.4% of everything screened.

SMILES	tim23-1 inh	TIM10 inh	tim10-1 inh	Mot1-301 SUMO	PfHsp90 yeast 2	tim10-1 conf
Oc1ccc(C=NNc2nc3ccccc3s2)c(O)c1	x	x	x	x	-14.6	x
CCOC(=O)[C@H]1[C@H]2COc3ccc(Br)cc3[C@@H]2N2C(=O)c3c(C)cc(C)cc3NC(=O)[C@@]12C	32.8	7.9	13.4	246.7	0.8	x
COc1ccc(-c2nnc(COc3ccc4ccccc4c3)o2)cc1OC	-2.7	5.7	43.5*	17.4	-36.3	11.7
Cc1ccnc(SCCn2c(N3CCC(C)CC3)nc3c2c(=O)n(C)c(=O)n3C)n1	31.8	30.1	45.1*	-2.8	1.0	28.1
CN(C)c1ccccc1C(=O)c1ccccc1N(C)C	24.2	30.2	40.4*	1.3	11.6	21.8
O=C(NCc1ccccc1)c1ccc(-c2ccccc2F)o1	47.0	23.8	41.7*	-2.2	-38.2	36.1*
COc1ccc(Cl)cc1NC(=S)NCCSc1ccc(C)cc1	31.7	16.9	48.9*	-13.1	-22.5	40.5*
COc1ccccc1C(=O)O/N=C(\N)c1ccccn1	14.7	-3.0	0.2	-11.1	22.6	x
COc1cccc(NC(=O)COC(=O)C2C3CC4OC(=O)C2C4C3)c1 (centres undefined)	19.3	-9.0	17.8	26.7	-16.2	x
CC1(C)CC(=O)C=C(c2ccc(Oc3ccccc3)cc2)C1	40.5	2.6	8.0	18.1	-27.8	x
COc1cccc(C2C3=C(CC(C)(C)CC3=O)Nc3cc4c(cc32)OCO4)c1 (centres undefined)	27.9	-13.9	44.2*	9.0	23.7	11.3
CCOC(=O)c1c(NC(=O)COC(=O)CCCOc2ccc(OC)cc2)sc(C(=O)N(C)C)c1C	x	x	x	x	-1.0	x
Fc1ccc(-c2csc3ncnc(Nc4ccc(N5CCOCC5)cc4)c23)cc1	38.2	15.4	43.2*	3.5	x	37.0*
CN1CCN(CCCN2c3ccccc3Sc3ccc(C(F)(F)F)cc32)CC1	17.1	26.7	42.0*	30.0	-15.3	26.4
COc1ccc(NC(=O)[C@@H](NC(=O)c2ccccc2)C(C)C)cc1S(=O)(=O)N1CCCCC1	4.9	5.1	2.7	-0.2	18.6	x
O=C1C2C(c3ccccc3)CC=CC2[C@H](c2ccoc2)N1Cc1ccccc1 (some centres undefined)	7.8	12.0	33.7	-0.7	-12.9	x
Cc1ccc(Cl)cc1N1CCN(C(=O)C2(S(=O)(=O)c3ccc(Cl)cc3)CC2)CC1	27.0	30.0	40.4*	-2.3	x	27.1
CSc1ccc(C(=S)N2CCN(C)CC2)cc1	5.6	-0.5	-2.9	-2.8	-1.4	x
Cc1ccc(-c2nn(CCC#N)cc2C=C(C#N)C#N)cc1	24.6	21.0	45.0*	-6.2	-2.1	22.9
CC1CCC/C(=N\NC(=S)Nc2ccccc2)C1 (centres undefined)	21.0	25.2	27.7	117.6	-34.9	x
COc1ccc(C/C(=N\OC(C)=O)c2ccc(OC)cc2)cc1	25.8	7.1	45.7*	18.4	-12.2	44.7*
CN(C(=O)COC(=O)C1COc2ccccc2O1)C1(C#N)CCCCC1 (centres undefined)	12.1	9.3	-3.5	9.8	-13.6	x
COc1ccc(C)cc1NC(=O)CNc1ccccc1CN(C)C1CCCCC1	13.7	-6.7	15.7	-8.7	2.4	x
CCN(CC)S(=O)(=O)c1ccc(N/N=C/c2ccc(O)cc2)nc1	19.8	25.1	41.6*	-5.8	-44.0	34.2*
CC(C)(C)C1C=C(Sc2ccccc2)C(=O)O1 (centres undefined)	45.2	10.0	43.5*	-6.2	6.7	34.9*
SMILES	tim23-1 inh	TIM10 inh	tim10-1 inh	Mot1-301 SUMO	PfHsp90 yeast 2	tim10-1 conf
O=C(Nc1nc2ccc(Cl)cc2s1)c1ccco1	33.6	39.4	40.1*	196.3	11.7	29.9
CCCN(Cc1nnc(-c2cccs2)o1)C(=O)c1cccc(S(=O)(=O)N2CCOCC2)c1	0.7	11.5	0.8	1.2	3.2	x
Oc1ccc(N=Nc2ccc3c(c2)OCCO3)c(O)c1	35.9	16.7	31.4	3.9	1.0	x
CC1(C)Cc2ccccc2/C(=C/C(=O)N2CCCCCC2)N1	31.8	36.9	42.5*	-5.3	44.8	40.2*
CCn1c(SCC(=O)N2CCC(C)CC2)nc2c(c1=O)SCC2	14.7	-4.7	9.9	-20.8	-13.0	x
O=C1C=CC(=O)N1Cc1ccncc1	x	x	x	x	2.1	x
O=C(CSc1nc2nc3c(cc2c(=O)n1-c1ccccc1)CCCC3)Nc1cccc2ccccc12	12.1	1.5	43.4*	-6.3	6.6	9.1
COc1ccc(S(=O)(=O)N2CCN(C(=O)CN3C(=O)NC4(CCCC4)C3=O)CC2)cc1	3.0	-1.0	-17.1	-6.2	-13.6	x
Cc1noc(C)c1CSCC(=O)Nc1nc(-c2ccc(F)c(F)c2)cs1	25.1	35.5	40.4*	7.4	-5.7	29.0
CCCCCn1c2c(c(=N)c3ccccc31)CCC2	-12.0	-9.6	2.1	-2.9	5.7	x
O=S(=O)(NCCSc1ccccc1)c1ccc2c(c1)OCCO2	36.2	5.2	40.8*	-19.3	7.3	23.9
CSc1nc(N)nc2c1ncn2CC(=O)NCc1ccc2[nH]ccc2c1	9.9	1.9	8.6	-4.3	2.2	x
CC1=CC2=C(OC1N(C)C)c1cccc3cccc(c13)C2=O (centres undefined)	14.4	37.1	46.7*	74.9	x	54.8*
O=C(/C=C/C(Cl)(Cl)Cl)Nc1ccc(Cl)cc1	x	x	x	x	-3.3	x
CCCCN(C(=O)COC(=O)c1ccccc1)c1c(N)n(CCC)c(=O)[nH]c1=O	-7.0	3.7	-7.1	0.4	10.3	x
Cc1cc(C)n2c(SCc3ccccc3Cl)nnc2n1	30.9	-1.8	42.8*	122.0	-8.5	17.3
CCCCn1c(N)c(N(Cc2ccccc2OC)C(=O)CSCC(=O)Nc2cccc(C)c2)c(=O)[nH]c1=O	10.5	15.9	8.1	14.8	28.4	x
COc1cccc(C(=O)N2CCN(Cc3ccccn3)CC2)c1	18.1	8.6	20.4	138.6	1.9	x
Cc1nc(Oc2ccccc2)c2oc3ccccc3c2n1	5.7	12.6	42.2*	-12.5	-3.9	24.1
O=C(NCc1csc(-c2cccs2)n1)C1CCC1	13.2	-0.4	-0.1	-16.3	3.2	x
Cc1ccc(-c2nn(-c3ccc(F)cc3)cc2C(=O)N2CCN(C3CCS(=O)(=O)C3)CC2)cc1 (centres undefined)	14.5	27.4	3.4	-5.7	-11.9	x
C[C@]12CCC(=O)C[C@@H]1CC[C@@H]1[C@@H]2CC[C@]2(C)C=CC[C@@H]12	32.7	9.9	52.0*	220.1	7.2	69.7*
Cc1ccc(CCNC(=O)c2nn(C)c3c2CS(=O)(=O)c2ccccc2-3)cc1	-18.5	2.9	-26.6	-7.2	-9.4	x
COC(=O)/N=C(/Cc1ccc(OC)cc1)c1ccc(OC)cc1	26.4	19.9	32.4	-13.1	-11.9	x
COc1ccc(C(CNC(=O)c2oc3ccc(Cl)cc3c2C)N2CCCCC2)cc1 (centres undefined)	25.3	18.2	46.8*	9.1	0.3	-0.2
